BoNT-F LC inh = BoNT/F light chain protease inhibitors, primary screen, biochemical, flow cytometry, MLPCN library. Botulinum neurotoxin type F light chain protease (Clostridium botulinum). 360,000 compounds, 0.22% hits. inhibition, % at 10 µM. Multiplex microsphere protease cleavage assay. AID 588497, 2011; in the data active = inhibition above about 35%, passing the limit was not always enough; inconclusive = no clear call, values can overlap the other calls
BoNT A protease = BoNT/A light chain protease inhibitors, primary screen, biochemical, flow cytometry, MLPCN library. inhibition, % at 10 µM. multiplex microsphere protease substrate cleavage. 360,000 compounds, 0.17% hits. Botulinum neurotoxin type A light chain protease (Clostridium botulinum A str. ATCC 3502). AID 588499, 2011
Bead autofluor = compound fluorescence in toxin protease inhibitor counterscreen | fluorescence intensity (no concentration beside the values) | 360,000 compounds, 3.1% hits | compound autofluorescence counterscreen, microsphere flow cytometry; hits give high values; in the data active = fluorescence intensity above about 16000; inconclusive = no clear call, values can overlap the other calls
MazF activator = activators of E. coli MazEF toxin-antitoxin RNase, primary screen, biochemical, fluorescence, uHTS | FAM/BHQ RNA-DNA oligo cleavage fluorescence, 5 h | activation, % at 20 µM | 350,000 compounds, 0.32% hits; in the data active = activation above about 50%
Anthrax LF prot = Bacillus anthracis LF protease inhibitors, primary screen, biochemical, multiplex microsphere, MLPCN library | Lethal factor (Bacillus anthracis), P15917 | multiplex microsphere protease cleavage assay | inhibition, % at 10 µM | 360,000 compounds, 0.12% hits | AID 588501, 2011
Target sequence (P15917 whole entry, looked up): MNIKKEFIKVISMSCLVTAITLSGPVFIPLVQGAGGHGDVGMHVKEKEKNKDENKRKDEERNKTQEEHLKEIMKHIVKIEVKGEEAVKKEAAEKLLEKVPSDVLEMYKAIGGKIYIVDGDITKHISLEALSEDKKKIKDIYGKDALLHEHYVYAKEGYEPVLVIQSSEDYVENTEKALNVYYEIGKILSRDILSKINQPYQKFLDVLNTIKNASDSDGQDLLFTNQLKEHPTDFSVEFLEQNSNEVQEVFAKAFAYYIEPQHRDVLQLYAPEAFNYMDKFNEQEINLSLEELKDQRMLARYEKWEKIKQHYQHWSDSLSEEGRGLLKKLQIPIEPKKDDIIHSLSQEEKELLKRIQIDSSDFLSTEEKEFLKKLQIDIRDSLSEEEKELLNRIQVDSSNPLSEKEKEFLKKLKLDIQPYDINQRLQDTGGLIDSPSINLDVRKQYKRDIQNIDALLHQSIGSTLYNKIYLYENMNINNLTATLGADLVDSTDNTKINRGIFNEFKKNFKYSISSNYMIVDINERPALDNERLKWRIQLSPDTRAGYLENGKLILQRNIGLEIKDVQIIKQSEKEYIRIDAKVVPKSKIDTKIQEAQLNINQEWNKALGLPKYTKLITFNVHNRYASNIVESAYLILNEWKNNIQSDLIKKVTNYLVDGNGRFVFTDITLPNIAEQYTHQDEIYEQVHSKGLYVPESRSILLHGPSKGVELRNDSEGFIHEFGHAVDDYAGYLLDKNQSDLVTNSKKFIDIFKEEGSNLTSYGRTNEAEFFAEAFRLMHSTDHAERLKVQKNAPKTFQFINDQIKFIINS
Hits are given with their value. Only some compounds are listed: those with a hit (about 3.7% of all), similar ones and a draw of the others. Cut-off read from the data, not from the text of the source, unless noted: active = inhibition above about 30%; inconclusive = no clear call, values can overlap the other calls; inactive = below that.

`O=[N+]([O-])c1ccc(S(=O)(=O)CC2CSc3nc4ccccc4n32)cc1` (configuration not stated) gave BoNT-F LC inh inactive, BoNT A protease inactive, Bead autofluor inactive, MazF activator inactive and Anthrax LF prot inactive.
CCNC(=O)C1(C)CCCN(C(=O)c2cc(-c3ccccc3)cs2)C1 (configuration not stated) was read as BoNT-F LC inh inactive, BoNT A protease inactive, Bead autofluor inactive and Anthrax LF prot inactive.
`O=C(N/C(=C\c1ccccc1)C(=O)N1CCOCC1)c1ccccc1Cl` gave BoNT-F LC inh inactive, BoNT A protease inactive, Bead autofluor 42511, MazF activator inactive and Anthrax LF prot inactive.
`Cn1c(=O)c2c(nc(CN3CCN(c4ccccc4)CC3)n2Cc2c(F)cccc2Cl)n(C)c1=O` gave BoNT-F LC inh inactive, BoNT A protease inconclusive, Bead autofluor 22170, MazF activator inactive and Anthrax LF prot inactive.
`Cc1ccc(-c2nc(NC(=O)CSc3nnc(C)s3)ns2)cc1` gave BoNT-F LC inh inactive, BoNT A protease inactive, Bead autofluor inactive, MazF activator inactive and Anthrax LF prot inactive.
CS(=O)(=O)Nc1ccc(N2CCCCC2)c(Cl)c1 was read as BoNT-F LC inh inactive, BoNT A protease inactive, Bead autofluor 23555, MazF activator inactive and Anthrax LF prot inactive.
Screening O=S1CCCSC1c1cccnc1 (configuration not stated) returned BoNT-F LC inh inactive, BoNT A protease inactive, Bead autofluor 21912, MazF activator inactive and Anthrax LF prot inactive.
For O=C(Nc1ccncc1)c1cc2ccccc2cc1O the results were BoNT-F LC inh inactive, BoNT A protease inactive, Bead autofluor inactive, MazF activator inactive and Anthrax LF prot inactive.
`Cc1cccc(OCc2nnc(N)s2)c1` gave BoNT-F LC inh inactive, BoNT A protease inconclusive, Bead autofluor 24413, MazF activator inactive and Anthrax LF prot inactive.
For COc1cccc(C(=O)Nn2cnnc2)c1 the results were BoNT-F LC inh inactive, BoNT A protease inactive, Bead autofluor inactive, MazF activator inactive and Anthrax LF prot inactive.
Screening COc1cc2c3nnc(-c4ccc(F)cc4)c-3cn(Cc3cccc(C)c3)c2cc1OC returned BoNT-F LC inh inactive, BoNT A protease inactive, Bead autofluor inactive, MazF activator 250 and Anthrax LF prot inactive.
CCCc1cc(Nc2c(C)n(C)n(-c3ccccc3)c2=O)n2c(nc3ccccc32)c1C#N was read as BoNT-F LC inh inactive, BoNT A protease inactive, Bead autofluor 22932, MazF activator inactive and Anthrax LF prot inactive.
Screening Cc1nnc(-c2cccc(Br)c2)c2cn(-c3ccccc3Cl)nc12 returned BoNT-F LC inh inactive, BoNT A protease inactive, Bead autofluor 26146, MazF activator inactive and Anthrax LF prot inactive.
Screening O=S1(=O)C[C@@H](N2CCN(CC3CC3)CC2)[C@H](COCc2ccccc2)N1 returned BoNT-F LC inh inactive, BoNT A protease inactive, Bead autofluor inactive and Anthrax LF prot inactive.
For Cc1cc(C)nc(SCCCn2c(=O)[nH]c3ccccc32)n1 the results were BoNT-F LC inh inactive, BoNT A protease inactive, Bead autofluor 16659, MazF activator inactive and Anthrax LF prot inactive.
`CCCCCc1c(C)nc(NCc2ccccc2)[nH]c1=O` gave BoNT-F LC inh inactive, BoNT A protease inconclusive, Bead autofluor 20180, MazF activator inactive and Anthrax LF prot inactive.
`O=c1oc2ccc3ccccc3c2cc1-c1nc2ccccc2o1` gave BoNT-F LC inh inactive, BoNT A protease inactive, Bead autofluor inactive, MazF activator 329 and Anthrax LF prot inactive.
Cc1cccc(C)c1NC(=O)CNC(=O)c1ccc(S(=O)(=O)NCc2ccco2)cc1 was read as BoNT-F LC inh inactive, BoNT A protease inactive, Bead autofluor inactive, MazF activator inactive and Anthrax LF prot inactive.
CC(C)(C)S(=O)N1Cc2cc(CO)ccc2[C@H]1CCO (some centres not stated) was read as BoNT-F LC inh inactive, BoNT A protease inactive, Bead autofluor inactive, MazF activator inactive and Anthrax LF prot inactive.
For COc1ccc(-n2ncc3c(NCc4ccco4)ncnc32)cc1 the results were BoNT-F LC inh inactive, BoNT A protease inactive, Bead autofluor inactive, MazF activator inactive and Anthrax LF prot inactive.
O=C(Nn1cnnc1)c1ccc(Cl)c(Cl)c1 was read as BoNT-F LC inh inactive, BoNT A protease inactive, Bead autofluor inactive, MazF activator inactive and Anthrax LF prot inactive.
`CC(C)C(NS(=O)(=O)c1c(Cl)cccc1Cl)C(=O)OCC(=O)c1c[nH]c2ccccc12` (configuration not stated) gave BoNT-F LC inh inactive, BoNT A protease 58, Bead autofluor inactive, MazF activator inactive and Anthrax LF prot inactive.
`CC(=O)Nc1ccccc1C(=O)OCc1ccc(F)cc1` gave BoNT-F LC inh inactive, BoNT A protease inactive, Bead autofluor inactive, MazF activator inactive and Anthrax LF prot inactive.
O=C(/C=C/c1cccs1)Nc1ccncc1 was read as BoNT-F LC inh inactive, BoNT A protease inactive, Bead autofluor inactive, MazF activator inactive and Anthrax LF prot inactive.
`Cc1cc(C)nc(SCC(=O)NN=Cc2ccc(C)o2)n1` gave BoNT-F LC inh inactive, BoNT A protease inactive, Bead autofluor inactive, MazF activator inactive and Anthrax LF prot inactive.
CC1(C(=O)NS(=O)(=O)c2cccc(Cl)c2)CCN1C(=O)C1(c2ccc(Cl)cc2)CC1 (configuration not stated) was read as BoNT-F LC inh inactive, BoNT A protease inactive, Bead autofluor inactive and Anthrax LF prot inactive.
Screening COC(=O)c1cc(NC(=O)Cc2ccccc2[N+](=O)[O-])cc(C(=O)OC)c1 returned BoNT-F LC inh inactive, BoNT A protease inactive, Bead autofluor 18194, MazF activator inactive and Anthrax LF prot inactive.
Screening CCOC(=O)C1=CCN(S(=O)(=O)c2ccc(C)cc2)C1c1ccccc1F (configuration not stated) returned BoNT-F LC inh inactive, BoNT A protease inactive, Bead autofluor inactive and Anthrax LF prot inactive.
Screening Cc1ccc2c(c1)sc1nc(=O)n(-c3cccc(Cl)c3)c(=O)n12 returned BoNT-F LC inh inactive, BoNT A protease inactive, Bead autofluor 22395, MazF activator inactive and Anthrax LF prot inactive.
For COc1ccc(C(=O)NCCc2nnc(SCC(=O)Nc3ccc(Br)cc3)n2C)cc1 the results were BoNT-F LC inh inactive, BoNT A protease inactive, Bead autofluor inactive, MazF activator inactive and Anthrax LF prot inactive.
Screening O=C(c1ccc(Br)cc1)N1CCCC(c2nc(-c3cccs3)no2)C1 (configuration not stated) returned BoNT-F LC inh inactive, BoNT A protease inactive, Bead autofluor inactive, MazF activator inactive and Anthrax LF prot inactive.
Screening CCCCCOc1ccc(C(=O)CCN2CCOCC2)cc1 returned BoNT-F LC inh inactive, BoNT A protease inactive, Bead autofluor inactive, MazF activator inactive and Anthrax LF prot inactive.
`Cc1nnc2n(c1=O)C(CS(=O)(=O)c1ccccc1)CS2` (configuration not stated) gave BoNT-F LC inh inactive, BoNT A protease inconclusive, Bead autofluor 21322, MazF activator inactive and Anthrax LF prot inactive.
